# Screening results deposited in PubChem BioAssay by National Center for Advancing Translational Sciences (NCATS).
# An excerpt weighted towards active compounds, which were near 6.1% of everything screened.
# D1 PAM = Potentiators of Human D1 Dopamine Receptor: qHTS. D(1A) dopamine receptor (Homo sapiens), P21728. HEK293 TREx D1 cells, calcium flux, dopamine EC20 potentiation. potentiation, % at 10 µM. actives 0.036% (n = 360,000); in the data active = potentiation above about 30%; also: 0% is about no effect
# Target sequence (P21728 whole entry, looked up): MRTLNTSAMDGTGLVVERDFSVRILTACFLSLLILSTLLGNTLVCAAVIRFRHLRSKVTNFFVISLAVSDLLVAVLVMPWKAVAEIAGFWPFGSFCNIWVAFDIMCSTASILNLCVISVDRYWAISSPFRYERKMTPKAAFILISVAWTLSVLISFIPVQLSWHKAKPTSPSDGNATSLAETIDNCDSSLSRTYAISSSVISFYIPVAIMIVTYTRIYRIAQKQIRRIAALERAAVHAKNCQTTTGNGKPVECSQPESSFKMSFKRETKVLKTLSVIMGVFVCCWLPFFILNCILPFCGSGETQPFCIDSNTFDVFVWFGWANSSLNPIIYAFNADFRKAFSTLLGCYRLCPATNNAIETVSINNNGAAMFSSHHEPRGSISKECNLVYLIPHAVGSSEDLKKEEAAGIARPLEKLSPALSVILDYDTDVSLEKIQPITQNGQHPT
# D1 ag = Allosteric Agonists of the Human D1 Dopamine Receptor: qHTS. D(1A) dopamine receptor (Homo sapiens), P21728. AID 504660, 2011. actives 1% (n = 360,000). HEK293 T-REx D1 cells, calcium flux, agonist mode. activation, % at 2 µM; in the data active = activation above about 30%; also: 0% is about no effect
#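 Inducible HEK293 T-REx D1 cells, force-coupled to calcium signalling, were plated at 4000 cells/well with tetracycline and held overnight at 30 C. After no-wash calcium dye loading, compound-evoked calcium rise over 180 s flagged agonists.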
# D1 antagonist = Antagonist of Human D 1 Dopamine Receptor: qHTS; D(1A) dopamine receptor (Homo sapiens), P21728; HEK293 TREx D1 cells, calcium flux, dopamine EC80; stronger effect = lower value; activity change, negative = inhibition, % at 10 µM; actives 3.2% (n = 360,000); in the data active = activity change below about -30%; also: % is scaled to controls: 0 for no effect and ±100 for the full control effect
#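 Kinetic fluorescence of a calcium dye serves as the read-out. D1-expressing Hek293 Trex cells, induced overnight at 30 C, are exposed to compound for 180 s before an EC80 dopamine addition, then read 180 s further.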
# DRD3 antagonist = qHTS of D3 Dopamine Receptor Antagonist: qHTS | D(3) dopamine receptor (Homo sapiens), P35462 | D3R cells, DiscoveRx beta-arrestin luminescence, antagonist mode; stronger effect = lower value | max response, negative = inhibition, % | actives 2.5% (n = 360,000); in the data active = max response below about -50%; inconclusive = no clear call, values can overlap the other calls; also: % is scaled to controls: 0 for no effect and ±100 for the full control effect
#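 Cells expressing the human receptor were seeded at 1500 cells/well, incubated overnight at 37 degrees C in 5% CO2, then exposed to library compounds with dopamine controls for 90 minutes at 37 degrees C before luminescent detection.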
# D3 ag = qHTS of D3 Dopamine Receptor Agonist: qHTS; actives 0.58% (n = 410,000); D(3) dopamine receptor (Homo sapiens), P35462; D3R DiscoveRx beta-arrestin cells, luminescence, 90 min; max activation, %; AID 652048, 2013; in the data active = max activation above about 30%; also: 0% is about no effect
#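 Agonist-mode cell screen: cells plated at 1500/well and incubated overnight at 37 °C, then exposed to library compounds for 90 min at 37 °C. Detection reagent was added for 30–60 min at room temperature, and luminescence was read.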
# Active calls of the source: *; ? = inconclusive; · = no result given.
SMILES,D1 PAM,D1 ag,D1 antagonist,DRD3 antagonist,D3 ag
O=C(O)c1ccc2c(c1)C(=O)N([C@H](Cc1ccc(-c3ccccc3)cc1)C(=O)O)C2=O,9,5,-35*,·,·
Cc1c(C(=O)NCc2ccccc2C(F)(F)F)sc(=O)n1Cc1cccc(C(F)(F)F)c1,·,·,·,-55*,-6
CN(C)CCCN(C(=O)c1cccs1)c1nc2ccc(F)cc2s1,-4,16,-7,·,-19
CC(C)=CC1C=C(C)C(C)C2C(=O)NNC(=O)C12 (stereo unspecified),-4,4,7,-97*,2
COc1cccc(OC)c1C(=O)Nc1cccc(-n2cnnn2)c1,0,2,-35*,-21,-11
CC(C)Oc1ccccc1C1CC(=O)Nc2cc3c(cc21)OCCO3 (stereo unspecified),3,0,3,23,36*
O=C1c2ccccc2NC(c2ccc(Cl)cc2Cl)N1Cc1ccccc1 (stereo unspecified),-3,3,-14,-53*,3
CCOC(=O)c1[nH]c2c(c1Cc1ccccc1OC)C(=O)CC(c1ccccc1)C2 (stereo unspecified),-1,15,-1,·,-6
CCN(C(=O)c1cc2c(=O)oc3ccc(C)cc3c2s1)c1ccccc1F,4,3,-7,·,3
CCC(c1nnnn1Cc1ccccc1)N1CCN(c2ccc(OC)cc2)CC1 (stereo unspecified),-4,0,10,-4,-3
O=S(=O)(c1ccc2c(c1)OCCO2)N1CCN(S(=O)(=O)c2cccc3cccnc23)CC1,-3,2,-7,·,·
Cc1ccc(CNC(=O)Nc2ccccc2)c(C)c1,-2,8,-15,6,-4
OCCNc1nc(NCCC2=CCCCC2)nc(N2CCOCC2)n1,-12,1,-54*,-5,1
CCOc1ccc(S(=O)(=O)N2CCC(C(=O)OCc3cccc(OC)c3OC)CC2)cc1,-4,22,0,4,-1
O=C1c2ccccc2-c2onc3c(Oc4ccccc4)cc(O)c1c23,3,6,-6,·,·
COc1cccc2cc(C(=O)NCc3ccccn3)c(=O)oc12,-3,0,-49*,4,-4
CCn1c(CC(=O)Nc2ccc(Cl)c(Cl)c2)nnc1SCc1ccc(C)cc1,-11,1,-1,-93*,7
Cc1ccccc1-n1c(SCC(=O)NCC2CCCO2)nc2c([nH]c3ccccc32)c1=O (stereo unspecified),-7,0,-2,-82*,-23
O=C(c1ccc2ccccc2c1)N1CCN(Cc2ccccc2)CC1,-8,0,-18,-86*,-18
CCOC(=O)Nc1ccc(NCc2ccc(F)cc2)nc1N,-4,47*,-16,-6,4
O=C(Nc1cccc(F)c1)C1CCCN(C(=O)c2ccc(Cl)cc2)C1 (stereo unspecified),-3,2,-22,1,2
COc1ccc(C(=O)/C=C/Sc2nc3ccccc3o2)cc1,-5,3,3,-105*,-17
CCc1ccc(-n2nc(C)c3c(C(=O)Nc4cc(OC)cc(OC)c4)cc(C)nc32)cc1,1,4,6,·,18
CCCc1nc2ccccc2n1CCOc1ccccc1,-21,21,-49*,-62*,-5
Cc1ccc(CNC(=O)CN2C(=O)C3(SCC(=O)N3c3cc(C)cc(C)c3)c3ccccc32)cc1 (stereo unspecified),-5,2,-5,·,7
SMILES,D1 PAM,D1 ag,D1 antagonist,DRD3 antagonist,D3 ag
CN(Cc1ccccc1)c1ccc(-c2nc(-c3ccco3)no2)cc1[N+](=O)[O-],-3,4,-4,·,10
COC(=O)C1=NN(C(=O)c2ccc(C)cc2)C(O)(c2ccc(Cl)cc2)C1 (stereo unspecified),-7,57*,-3,?,-18
CCN(CC)S(=O)(=O)c1cc(C)c(C)cc1OCC(=O)NC1CCCC1,-16,0,-34*,11,9
CN(c1cccc(Cl)c1)S(=O)(=O)c1cccc(C(=O)NN2CCOCC2)c1,·,5,-37*,0,-3
COC(=O)c1nc2n(n1)C(c1cccc(Cl)c1)C(C(=O)Nc1ccccc1OC)=C(C)N2 (stereo unspecified),-1,4,4,·,3
COc1ccc(C2CC(c3ccccc3)=NN2c2ccc(N)cc2)cc1 (stereo unspecified),-3,8,-30*,0,4
COc1cccc(CNC(=O)CN2C(=O)N(c3ccc(C)cc3C)S(=O)(=O)c3ccccc32)c1OC,-2,1,-26,·,6
N#C/C(=C\c1sc(N2CCOCC2)nc1-c1ccccc1)C(=O)Nc1cccc2ccccc12,2,40*,-5,·,·
CC(=O)c1cccc(NS(=O)(=O)c2cccc(S(=O)(=O)c3ccc(Br)cc3)c2)c1,-1,27,-41*,·,7
Cc1ccc(-c2nnc(SCC(=O)c3ccc(Cl)cc3)n2-c2ccccc2)cc1,4,5,2,·,1
c1ccc(C2(CN3CCNC[C@H]3Cc3cccc4ccccc34)CC2)cc1,-7,77*,-56*,0,-12
O=C1c2ccc(Oc3cccc([N+](=O)[O-])c3)cc2C(=O)N1c1ccccn1,-4,2,-8,-5,-1
O=C(c1cccn1-c1nnc(N2CCCC2)s1)N1CCN(c2ccc(Cl)cc2)CC1,-4,1,2,·,-5
O=C(O)c1[nH]n(-c2ccc(S(=O)(=O)O)cc2)c(=O)c1N=Nc1ccc(S(=O)(=O)O)cc1,·,·,·,·,-26
Cc1ccc(Sc2ccc(CN3CCCC3)cc2[N+](=O)[O-])cc1,2,3,21,-79*,-20
CCOc1cccc(CNCc2ccncc2)c1,3,9,14,8,-2
CN1CCC(=C2c3ccccc3C(O)c3ccccc32)CC1 (stereo unspecified),-8,19,-79*,-80*,2
CCOP(=O)(OCC)C(NC(=O)Nc1ccccc1)C(N)=O (stereo unspecified),0,4,-32*,7,8
COCC1CCN(C(=O)c2cc(COc3ccc(-n4cncn4)cc3)on2)CC1,-1,2,-36*,4,2
CCc1cccc(NC(=O)CN(C)S(=O)(=O)c2ccc3c(c2)n(C)c(=O)c(=O)n3C)c1,-4,2,3,·,2
